{"source": "paper PMC7862700", "about": "“An all-to-all approach to the identification of sequence-specific readers for epigenetic DNA modifications on cytosine”", "assay_in_all_cases": "DAPPL (digital affinity profiling via proximity ligation, sequencing); 10 mM Tris-HCl pH 7.5, 50 mM NaCl, 1 mM DTT, 4% glycerol, room temperature, 30 min; GST-TFs on glutathione beads, 16-mer random dsDNA library, 0.1% formaldehyde crosslink after washing; high values mean tight binding", "key": {"GABPA": {"target": "T1, GABPA (Homo sapiens, UniProt Q06546 1-454)", "T1 sequence": "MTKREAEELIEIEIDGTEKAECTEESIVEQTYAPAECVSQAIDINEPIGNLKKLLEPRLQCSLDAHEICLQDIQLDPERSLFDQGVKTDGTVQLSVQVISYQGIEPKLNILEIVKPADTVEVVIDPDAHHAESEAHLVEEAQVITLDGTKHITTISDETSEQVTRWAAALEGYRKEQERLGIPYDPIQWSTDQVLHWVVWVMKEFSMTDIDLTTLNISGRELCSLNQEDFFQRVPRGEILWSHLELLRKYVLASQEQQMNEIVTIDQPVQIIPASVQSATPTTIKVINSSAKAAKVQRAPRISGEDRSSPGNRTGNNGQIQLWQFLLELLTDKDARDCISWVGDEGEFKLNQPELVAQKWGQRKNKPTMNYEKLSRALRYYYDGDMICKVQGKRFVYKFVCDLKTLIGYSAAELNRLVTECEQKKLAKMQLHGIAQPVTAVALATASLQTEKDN", "settings": "protein: recombinant; tags: N-terminal GST; dsDNA, one strand shown", "method_in_brief": "(§1)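 After expression in yeast as GST fusions, human transcription factors were bound to glutathione beads, DNA-barcoded and mixed with a tag-only sample. The pools were incubated with 200 nmole of a 16-mer random double-stranded DNA library in Tris/NaCl/DTT/glycerol buffer (30 min, room temperature), washed and crosslinked with 0.1% formaldehyde. Proximity ligation with BsaI/T4 ligase ran for 1 h at 37 °C, before PCR amplification and sequencing on an Illumina NextSeq500. Binding signal is a hexamer's read frequency for a factor divided by its frequency for the tag-only sample.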"}, "ELF1": {"target": "ELF1 (Homo sapiens, UniProt P32519 1-619)", "sequence (P32519 whole entry)": "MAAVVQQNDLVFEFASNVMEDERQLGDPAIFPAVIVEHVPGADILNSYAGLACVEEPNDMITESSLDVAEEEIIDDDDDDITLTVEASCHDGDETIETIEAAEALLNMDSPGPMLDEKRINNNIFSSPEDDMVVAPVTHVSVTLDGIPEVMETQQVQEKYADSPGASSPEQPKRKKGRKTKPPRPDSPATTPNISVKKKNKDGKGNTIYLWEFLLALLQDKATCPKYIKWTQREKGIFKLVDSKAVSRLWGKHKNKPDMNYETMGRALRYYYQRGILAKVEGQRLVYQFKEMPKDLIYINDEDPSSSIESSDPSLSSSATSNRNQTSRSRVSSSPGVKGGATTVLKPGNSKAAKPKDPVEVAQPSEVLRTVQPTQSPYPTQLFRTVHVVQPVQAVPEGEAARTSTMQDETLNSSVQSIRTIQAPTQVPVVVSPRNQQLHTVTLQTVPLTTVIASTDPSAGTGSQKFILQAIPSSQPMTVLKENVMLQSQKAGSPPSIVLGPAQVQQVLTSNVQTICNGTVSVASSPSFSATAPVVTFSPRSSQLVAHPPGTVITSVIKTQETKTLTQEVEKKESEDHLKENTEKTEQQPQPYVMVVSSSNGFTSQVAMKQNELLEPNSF", "settings": "protein: recombinant; tags: N-terminal GST; dsDNA, one strand shown", "method_in_brief": "as §1"}, "SPIB": {"target": "SPIB (Homo sapiens, UniProt Q01892 1-262)", "sequence (Q01892 whole entry)": "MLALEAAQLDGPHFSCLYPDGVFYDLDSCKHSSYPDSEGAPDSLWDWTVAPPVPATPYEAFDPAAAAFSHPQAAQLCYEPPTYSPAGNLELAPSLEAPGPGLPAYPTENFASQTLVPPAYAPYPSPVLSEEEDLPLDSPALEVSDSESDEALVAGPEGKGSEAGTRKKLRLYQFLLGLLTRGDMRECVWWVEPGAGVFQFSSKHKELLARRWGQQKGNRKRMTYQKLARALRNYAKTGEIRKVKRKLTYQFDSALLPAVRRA", "settings": "protein: recombinant; tags: N-terminal GST; dsDNA, one strand shown", "method_in_brief": "as §1"}, "HSF1": {"target": "HSF1 (Homo sapiens, UniProt Q00613 1-529)", "sequence (Q00613 whole entry)": "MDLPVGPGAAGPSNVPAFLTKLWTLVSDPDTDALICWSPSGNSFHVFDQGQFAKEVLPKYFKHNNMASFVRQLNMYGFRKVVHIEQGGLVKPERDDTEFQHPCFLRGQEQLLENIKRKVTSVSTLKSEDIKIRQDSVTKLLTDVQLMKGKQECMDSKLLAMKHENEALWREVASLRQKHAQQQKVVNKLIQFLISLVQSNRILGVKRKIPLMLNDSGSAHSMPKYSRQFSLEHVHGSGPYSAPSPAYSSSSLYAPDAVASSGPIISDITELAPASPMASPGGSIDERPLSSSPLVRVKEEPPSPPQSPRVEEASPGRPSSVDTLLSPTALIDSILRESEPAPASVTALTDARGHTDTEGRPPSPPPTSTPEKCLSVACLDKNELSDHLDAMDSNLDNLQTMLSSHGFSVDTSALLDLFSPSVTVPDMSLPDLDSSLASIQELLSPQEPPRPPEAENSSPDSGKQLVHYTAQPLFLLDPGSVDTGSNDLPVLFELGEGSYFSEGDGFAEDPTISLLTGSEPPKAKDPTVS", "settings": "protein: recombinant; tags: N-terminal GST; chain copies: 3; dsDNA, one strand shown", "method_in_brief": "as §1"}, "SPIC": {"target": "T2, SPIC (Homo sapiens, UniProt Q8N5J4 1-248)", "T2 sequence": "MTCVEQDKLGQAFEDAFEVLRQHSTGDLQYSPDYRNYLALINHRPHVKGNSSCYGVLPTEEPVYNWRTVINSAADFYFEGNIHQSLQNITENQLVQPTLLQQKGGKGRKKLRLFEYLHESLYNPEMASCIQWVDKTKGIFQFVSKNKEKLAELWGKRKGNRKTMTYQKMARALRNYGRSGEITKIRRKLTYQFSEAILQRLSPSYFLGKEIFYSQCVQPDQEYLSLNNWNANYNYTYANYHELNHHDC", "settings": "protein: recombinant; tags: N-terminal GST; dsDNA, one strand shown", "method_in_brief": "as §1"}, "ELF4": {"target": "ELF4 (Homo sapiens, UniProt Q99607 1-663)", "sequence (Q99607 whole entry)": "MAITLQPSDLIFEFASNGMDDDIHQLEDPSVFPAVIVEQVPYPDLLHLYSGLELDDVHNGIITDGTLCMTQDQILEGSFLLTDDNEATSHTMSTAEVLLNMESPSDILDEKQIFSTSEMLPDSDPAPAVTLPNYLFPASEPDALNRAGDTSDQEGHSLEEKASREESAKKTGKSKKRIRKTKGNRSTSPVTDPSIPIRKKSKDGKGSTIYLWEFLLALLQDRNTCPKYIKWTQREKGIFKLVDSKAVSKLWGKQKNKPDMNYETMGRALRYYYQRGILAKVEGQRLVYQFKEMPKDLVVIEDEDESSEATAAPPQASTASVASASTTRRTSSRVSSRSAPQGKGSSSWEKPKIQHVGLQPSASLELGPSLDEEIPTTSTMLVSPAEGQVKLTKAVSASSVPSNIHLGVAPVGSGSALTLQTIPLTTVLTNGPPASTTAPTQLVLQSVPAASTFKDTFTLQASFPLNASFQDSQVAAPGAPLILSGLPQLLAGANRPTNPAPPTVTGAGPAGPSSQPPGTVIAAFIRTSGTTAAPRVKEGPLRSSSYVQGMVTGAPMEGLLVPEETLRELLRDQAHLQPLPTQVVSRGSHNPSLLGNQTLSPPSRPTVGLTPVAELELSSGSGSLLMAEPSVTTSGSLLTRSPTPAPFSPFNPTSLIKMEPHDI", "settings": "protein: recombinant; tags: N-terminal GST; dsDNA, one strand shown", "method_in_brief": "as §1"}, "ELF3": {"target": "T3, ELF3 (Homo sapiens, UniProt P78545 1-371)", "T3 sequence": "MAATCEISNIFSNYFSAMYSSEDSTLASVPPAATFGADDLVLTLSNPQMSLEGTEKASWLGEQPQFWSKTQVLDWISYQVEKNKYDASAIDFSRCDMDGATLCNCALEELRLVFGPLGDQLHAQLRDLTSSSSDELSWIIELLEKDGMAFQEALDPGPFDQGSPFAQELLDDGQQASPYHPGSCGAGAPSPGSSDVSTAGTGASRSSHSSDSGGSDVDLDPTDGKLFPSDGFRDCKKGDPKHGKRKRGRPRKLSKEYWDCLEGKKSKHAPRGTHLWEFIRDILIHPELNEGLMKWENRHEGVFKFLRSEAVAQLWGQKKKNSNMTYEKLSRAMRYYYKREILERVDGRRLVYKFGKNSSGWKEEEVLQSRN", "settings": "protein: recombinant; tags: N-terminal GST; dsDNA, one strand shown", "method_in_brief": "as §1"}, "CRX": {"target": "CRX (Homo sapiens, UniProt O43186 1-299)", "sequence (O43186 whole entry)": "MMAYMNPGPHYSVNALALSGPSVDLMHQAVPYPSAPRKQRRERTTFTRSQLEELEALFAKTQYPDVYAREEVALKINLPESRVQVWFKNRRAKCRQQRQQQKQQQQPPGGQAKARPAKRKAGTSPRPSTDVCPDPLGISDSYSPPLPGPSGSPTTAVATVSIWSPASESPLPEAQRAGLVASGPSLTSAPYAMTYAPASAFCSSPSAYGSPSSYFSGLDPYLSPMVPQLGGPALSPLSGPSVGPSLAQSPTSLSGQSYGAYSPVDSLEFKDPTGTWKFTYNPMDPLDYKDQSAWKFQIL", "settings": "protein: recombinant; tags: N-terminal GST; dsDNA, one strand shown", "method_in_brief": "as §1"}, "ERF": {"target": "T4, ERF (Homo sapiens, UniProt P50548 1-548)", "T4 sequence": "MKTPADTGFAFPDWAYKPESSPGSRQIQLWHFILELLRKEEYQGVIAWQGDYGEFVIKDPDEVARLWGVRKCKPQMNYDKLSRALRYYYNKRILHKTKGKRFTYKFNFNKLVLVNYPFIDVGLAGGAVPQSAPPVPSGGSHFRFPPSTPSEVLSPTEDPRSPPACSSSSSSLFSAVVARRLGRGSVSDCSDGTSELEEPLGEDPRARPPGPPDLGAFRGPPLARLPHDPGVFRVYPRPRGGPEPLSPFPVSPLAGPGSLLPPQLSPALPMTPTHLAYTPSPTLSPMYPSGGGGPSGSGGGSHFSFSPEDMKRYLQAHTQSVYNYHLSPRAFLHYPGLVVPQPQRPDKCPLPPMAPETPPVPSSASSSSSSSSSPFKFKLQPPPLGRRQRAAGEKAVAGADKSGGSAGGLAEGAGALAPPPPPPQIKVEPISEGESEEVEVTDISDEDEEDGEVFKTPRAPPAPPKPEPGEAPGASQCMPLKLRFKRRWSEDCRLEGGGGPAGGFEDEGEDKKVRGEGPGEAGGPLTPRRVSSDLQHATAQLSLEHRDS", "settings": "protein: recombinant; tags: N-terminal GST; dsDNA, one strand shown", "method_in_brief": "as §1"}, "ETV3L": {"target": "T5, ETV3L (Homo sapiens, UniProt Q6ZN32 1-361)", "T5 sequence": "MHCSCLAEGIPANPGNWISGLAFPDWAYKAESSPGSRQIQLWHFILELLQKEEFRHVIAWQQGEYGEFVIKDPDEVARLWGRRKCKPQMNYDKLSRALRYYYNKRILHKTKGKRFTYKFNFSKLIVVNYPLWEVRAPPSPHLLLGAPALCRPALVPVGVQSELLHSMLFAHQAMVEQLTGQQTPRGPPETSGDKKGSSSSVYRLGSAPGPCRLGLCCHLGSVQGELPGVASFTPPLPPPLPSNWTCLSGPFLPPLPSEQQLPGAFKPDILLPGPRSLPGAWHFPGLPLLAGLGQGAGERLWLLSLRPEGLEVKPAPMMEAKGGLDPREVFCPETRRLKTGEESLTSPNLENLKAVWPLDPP", "settings": "protein: recombinant; tags: N-terminal GST; dsDNA, one strand shown", "method_in_brief": "as §1"}, "ETS2": {"target": "T6, ETS2 (Homo sapiens, UniProt P15036 1-469)", "T6 sequence": "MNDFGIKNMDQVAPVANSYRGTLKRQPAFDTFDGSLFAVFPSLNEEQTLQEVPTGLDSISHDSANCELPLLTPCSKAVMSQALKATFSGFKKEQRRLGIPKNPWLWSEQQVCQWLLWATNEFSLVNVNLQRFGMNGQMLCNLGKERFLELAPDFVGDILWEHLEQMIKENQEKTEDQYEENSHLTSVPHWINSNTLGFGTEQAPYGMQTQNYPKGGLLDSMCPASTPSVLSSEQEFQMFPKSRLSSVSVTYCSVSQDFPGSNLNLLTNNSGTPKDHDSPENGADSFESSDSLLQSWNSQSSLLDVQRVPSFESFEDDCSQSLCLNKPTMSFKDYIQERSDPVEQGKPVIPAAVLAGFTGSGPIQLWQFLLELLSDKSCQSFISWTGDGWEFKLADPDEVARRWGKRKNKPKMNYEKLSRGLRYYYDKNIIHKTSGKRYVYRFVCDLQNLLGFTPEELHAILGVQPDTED", "settings": "protein: recombinant; tags: N-terminal GST; dsDNA, one strand shown", "method_in_brief": "as §1"}, "SPDEF": {"target": "T7, SPDEF (Homo sapiens, UniProt O95238 1-335)", "T7 sequence": "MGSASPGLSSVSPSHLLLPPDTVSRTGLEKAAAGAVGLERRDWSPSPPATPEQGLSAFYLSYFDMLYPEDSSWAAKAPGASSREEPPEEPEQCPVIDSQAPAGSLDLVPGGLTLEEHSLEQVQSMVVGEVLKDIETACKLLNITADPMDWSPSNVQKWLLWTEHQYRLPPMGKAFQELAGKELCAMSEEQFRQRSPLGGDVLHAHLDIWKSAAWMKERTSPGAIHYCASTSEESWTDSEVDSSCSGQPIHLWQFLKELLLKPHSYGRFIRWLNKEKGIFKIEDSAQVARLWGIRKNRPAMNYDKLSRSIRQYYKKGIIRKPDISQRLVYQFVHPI", "settings": "protein: recombinant; tags: N-terminal GST; dsDNA, one strand shown", "method_in_brief": "as §1"}, "ETV7": {"target": "T8, ETV7 (Homo sapiens, UniProt Q9Y603 1-341)", "T8 sequence": "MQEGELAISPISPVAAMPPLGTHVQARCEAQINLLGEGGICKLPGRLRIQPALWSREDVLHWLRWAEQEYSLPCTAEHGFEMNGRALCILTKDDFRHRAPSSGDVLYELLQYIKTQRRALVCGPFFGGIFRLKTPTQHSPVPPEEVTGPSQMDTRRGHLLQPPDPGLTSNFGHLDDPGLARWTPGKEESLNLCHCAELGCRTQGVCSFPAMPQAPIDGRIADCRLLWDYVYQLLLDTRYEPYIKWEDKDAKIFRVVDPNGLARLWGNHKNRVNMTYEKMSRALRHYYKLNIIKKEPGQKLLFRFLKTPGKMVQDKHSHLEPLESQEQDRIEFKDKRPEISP", "settings": "protein: recombinant; tags: N-terminal GST; dsDNA, one strand shown", "method_in_brief": "as §1"}, "ETV3": {"target": "T9, ETV3 (Homo sapiens, UniProt P41162-2 1-143)", "T9 sequence": "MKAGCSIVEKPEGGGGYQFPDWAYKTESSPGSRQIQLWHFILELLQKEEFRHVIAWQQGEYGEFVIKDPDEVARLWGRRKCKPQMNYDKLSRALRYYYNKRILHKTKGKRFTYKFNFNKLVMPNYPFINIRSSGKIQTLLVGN", "settings": "protein: recombinant; tags: N-terminal GST; dsDNA, one strand shown", "method_in_brief": "as §1"}, "ETV6": {"target": "ETV6 (Homo sapiens, UniProt P41212 1-452)", "sequence (P41212 whole entry)": "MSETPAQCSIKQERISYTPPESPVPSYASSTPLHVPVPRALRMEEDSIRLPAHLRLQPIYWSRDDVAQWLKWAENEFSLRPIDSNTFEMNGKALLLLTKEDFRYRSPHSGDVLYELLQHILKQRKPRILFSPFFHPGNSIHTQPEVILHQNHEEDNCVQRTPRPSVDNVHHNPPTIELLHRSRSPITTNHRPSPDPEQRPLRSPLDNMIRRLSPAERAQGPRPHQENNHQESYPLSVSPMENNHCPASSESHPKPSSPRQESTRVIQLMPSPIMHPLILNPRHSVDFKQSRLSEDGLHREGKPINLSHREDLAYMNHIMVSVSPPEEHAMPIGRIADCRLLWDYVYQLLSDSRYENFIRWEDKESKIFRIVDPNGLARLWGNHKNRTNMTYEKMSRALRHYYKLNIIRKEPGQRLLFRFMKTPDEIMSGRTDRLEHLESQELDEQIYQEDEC", "settings": "protein: recombinant; tags: N-terminal GST; dsDNA, one strand shown", "method_in_brief": "as §1"}}}
{"sequence": "GCTTAA", "values": [{"measurement": "binding signal", "setting": "GABPA", "value": "1.14 fold enrichment (6-mer frequency, TF over GST control)"}, {"measurement": "binding signal", "setting": "ELF1", "value": "1.11 fold enrichment (6-mer frequency, TF over GST control)"}, {"measurement": "binding signal", "setting": "SPIB", "value": "1.09 fold enrichment (6-mer frequency, TF over GST control)"}, {"measurement": "binding signal", "setting": "HSF1", "value": "1.86 fold enrichment (6-mer frequency, TF over GST control)"}, {"measurement": "binding signal", "setting": "SPIC", "value": "1 fold enrichment (6-mer frequency, TF over GST control)"}, {"measurement": "binding signal", "setting": "ELF4", "value": "1.02 fold enrichment (6-mer frequency, TF over GST control)"}, {"measurement": "binding signal", "setting": "ELF3", "value": "1.02 fold enrichment (6-mer frequency, TF over GST control)"}, {"measurement": "binding signal", "setting": "CRX", "value": "3.04 fold enrichment (6-mer frequency, TF over GST control)"}, {"measurement": "binding signal", "setting": "ERF", "value": "1.03 fold enrichment (6-mer frequency, TF over GST control)"}, {"measurement": "binding signal", "setting": "ETV3L", "value": "1.05 fold enrichment (6-mer frequency, TF over GST control)"}, {"measurement": "binding signal", "setting": "ETS2", "value": "1.08 fold enrichment (6-mer frequency, TF over GST control)"}, {"measurement": "binding signal", "setting": "SPDEF", "value": "1.06 fold enrichment (6-mer frequency, TF over GST control)"}, {"measurement": "binding signal", "setting": "ETV7", "value": "1.06 fold enrichment (6-mer frequency, TF over GST control)"}, {"measurement": "binding signal", "setting": "ETV3", "value": "1.13 fold enrichment (6-mer frequency, TF over GST control)"}, {"measurement": "binding signal", "setting": "ETV6", "value": "1.05 fold enrichment (6-mer frequency, TF over GST control)"}]}
{"sequence": "TCGCGA", "values": [{"measurement": "binding signal", "setting": "HSF1", "value": "1.59 fold enrichment (6-mer frequency, TF over GST control)"}]}
{"sequence": "GCCAGA", "values": [{"measurement": "binding signal", "setting": "HSF1", "value": "1.02 fold enrichment (6-mer frequency, TF over GST control)"}]}
{"sequence": "AGAAGG", "values": [{"measurement": "binding signal", "setting": "HSF1", "value": "1.28 fold enrichment (6-mer frequency, TF over GST control)"}]}
{"sequence": "CATAGA", "values": [{"measurement": "binding signal", "setting": "HSF1", "value": "1.15 fold enrichment (6-mer frequency, TF over GST control)"}]}
